These results are taken from PubChem BioAssay.

Each structure is given as a SMILES string. Active and inactive are the calls of the source.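 Rule for the calls: active = normalized viability below 100% at a tested concentration; inactive = the rest.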

One experiment is described as follows: ovarian cancer cell viability with rucaparib, profiling panel, oncology-focused library, rucaparib conditional (AID 1508598). The conditions noted are these: patient-derived ovarian cancer cells, CellTiter-Glo viability, 144 h; at 0.313 µM; OCI-C5x cells; without rucaparib; stronger effect = lower value.
As usually defined, the viability is a read-out of living cells in per cent, often relative to untreated cells. Turning to `CNC(=O)c1cc(Oc2ccc(NC(=O)Nc3ccc(Cl)c(C(F)(F)F)c3)c(F)c2)ccn1`, the viability was 102% (inactive).
On the same count and under the same terms, the same measure for `O=C(CCCCCCC(=O)Nc1ccc([C@H]2O[C@@H](CSc3nc(-c4ccccc4)c(-c4ccccc4)o3)C[C@@H](c3ccc(CO)cc3)O2)cc1)NO`: 137% (inactive).
Take `CNC(=O)c1cc(COc2nnc(Nc3ccc(Cl)cc3)c3ccoc23)ccn1`: the viability is 113% (inactive).
Still for that read-out and setting: the same measure for `CS(=O)(=O)N1CCc2c(-c3cnc(N)nc3)nc(N3CCOCC3)nc21`: 105% (inactive); for `Nc1ccn([C@@H]2O[C@H](CO)[C@@H](O)C2(F)F)c(=O)n1`: 35.1% (active).

Staying with this experiment, now noted: patient-derived ovarian cancer cells, CellTiter-Glo viability, 144 h; at 0.313 µM; OCI-P5x cells; with rucaparib 20 µM; stronger effect = lower value; 100% = cells with rucaparib alone.
`CNC(=O)c1cc(Oc2ccc(NC(=O)Nc3ccc(Cl)c(C(F)(F)F)c3)c(F)c2)ccn1`: the viability is 115% (inactive).
For `O=C(CCCCCCC(=O)Nc1ccc([C@H]2O[C@@H](CSc3nc(-c4ccccc4)c(-c4ccccc4)o3)C[C@@H](c3ccc(CO)cc3)O2)cc1)NO`, the viability was 104% (inactive).
On to `CNC(=O)c1cc(COc2nnc(Nc3ccc(Cl)cc3)c3ccoc23)ccn1`, for which the viability is 103% (inactive).
`CS(=O)(=O)N1CCc2c(-c3cnc(N)nc3)nc(N3CCOCC3)nc21`: the viability was 109% (inactive).
As to `Nc1ccn([C@@H]2O[C@H](CO)[C@@H](O)C2(F)F)c(=O)n1`, the viability was 58.9% (active).
